# Source: the supplement of paper PMC3334620
# Over roughly 33,000 sequences, “E-score (-0.5 to 0.5)” has its median near -0.021; the highest 2% begin near 0.32. The sample holds the highest values, similar sequences and a random draw of the others, so the mix is not that of the screen.
# Target: T1, Zap1 (UniProt P47043)
# T1 sequence: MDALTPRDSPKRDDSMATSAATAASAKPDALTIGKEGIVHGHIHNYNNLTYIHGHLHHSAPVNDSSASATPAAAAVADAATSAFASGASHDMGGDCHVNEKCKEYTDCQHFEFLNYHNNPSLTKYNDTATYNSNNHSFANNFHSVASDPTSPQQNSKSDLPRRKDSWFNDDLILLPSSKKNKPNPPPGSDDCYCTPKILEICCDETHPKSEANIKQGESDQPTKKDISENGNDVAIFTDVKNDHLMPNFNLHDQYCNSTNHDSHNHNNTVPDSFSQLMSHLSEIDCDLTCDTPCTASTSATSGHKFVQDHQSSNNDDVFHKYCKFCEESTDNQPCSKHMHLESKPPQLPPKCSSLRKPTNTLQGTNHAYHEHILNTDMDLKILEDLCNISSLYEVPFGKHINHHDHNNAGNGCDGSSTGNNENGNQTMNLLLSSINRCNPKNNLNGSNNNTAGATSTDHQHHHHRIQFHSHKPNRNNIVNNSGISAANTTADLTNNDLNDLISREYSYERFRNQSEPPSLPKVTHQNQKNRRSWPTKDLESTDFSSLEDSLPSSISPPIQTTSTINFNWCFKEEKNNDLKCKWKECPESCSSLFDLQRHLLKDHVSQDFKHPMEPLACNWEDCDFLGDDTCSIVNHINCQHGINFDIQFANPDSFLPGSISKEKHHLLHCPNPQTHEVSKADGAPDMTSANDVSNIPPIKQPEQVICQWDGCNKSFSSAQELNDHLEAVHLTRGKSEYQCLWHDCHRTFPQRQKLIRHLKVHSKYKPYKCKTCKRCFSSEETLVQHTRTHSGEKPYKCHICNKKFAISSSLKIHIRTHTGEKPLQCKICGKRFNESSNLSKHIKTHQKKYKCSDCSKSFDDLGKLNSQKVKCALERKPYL
# Assay: PBM E-score (8-mer binding enrichment) (E-score (-0.5 to 0.5)); higher = stronger / more preferred TF binding
# Conditions: protein concentration: 200 nM; construct: GST-full length
# Summary of the method: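 Each ungapped eight-base word and its reverse complement, pooled, received an E-score from the Universal PBM Analysis Suite. Underlying scans, normalised with masliner, recorded fluorescent anti-GST bound to GST-tagged yeast transcription factors. These were applied at about 100-200 nM to universal all-10-mer Agilent arrays double-stranded by primer extension.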
row,Sequence,PBM E-score
1,CACTACCC,0.367
2,ACGCAACC,0.316
3,AGGGTTAA,0.461
4,AAGCTTTC,0.0356
5,GGGTTTAA,0.242
6,AGGTCACG,0.406
7,GGATACAA,0.0969
8,CTTGACCC,0.311
9,AGGGTGTC,0.304
10,CGATAACA,0.131
11,AATTCACC,0.0819
12,CCTTAACA,0.116
13,ACTGTGGG,-0.145
14,AACAACAA,0.181
15,CCCCTCGC,0.0553
16,AAAGGTCA,0.449
17,AACAACAC,0.151
18,GAGCGCCA,-0.291
19,AGGTCATA,0.347
20,AGTCCTCG,-0.272
21,GTCTCCCA,-0.252
22,CTTGTTGA,0.124
23,CGCCTTCA,-0.26

row,Sequence,PBM E-score
1,GTGGGTTA,0.404
2,ATGAGGAC,-0.0846
3,CCATCCAG,-0.155
4,AGCTTAAA,0.0882
5,ATTATACG,0.0915
6,AACCTAGT,0.161
7,AGGTACTA,0.29
8,GAGGTACA,0.155
9,AACCTCTT,0.397
10,ATGGATTG,-0.0434
11,GGAACCAA,0.159
12,CTACCCGA,0.25
13,CCATGACG,0.0693
14,CCTCTGTC,0.0337
15,ACCTAAGG,0.185
16,CTGCCAGA,-0.0969
17,AACTACCC,0.391
18,CCGGTACC,0.414
19,GCCAGAAC,-0.226
20,CACCAGTG,-0.0732
21,ACGTAACG,-0.248
22,CCTGGTTA,0.306
23,CCCCTTTA,-0.00689

row,Sequence,PBM E-score
1,AGAACCCC,0.294
2,AAGTCACA,-0.034
3,TGCCTTAA,-0.0666
4,ATCCAACG,-0.139
5,CCGCCCCC,-0.343
6,ATGGGGGG,-0.045
7,CACTAGAG,0.0544
8,AAATCCTC,-0.279
9,CAGCTGTA,-0.203
10,CGGTACAC,0.0303
11,AACCGGGA,0.133
12,GGATAACC,0.436
13,ACTCGCAA,0.0584
14,CGAGAGGA,-0.0403
15,ACCTTGAA,0.337
16,CACCACTA,0.22
17,ACGTCACT,-0.246
18,GTCGAGCA,-0.236
19,CGTAACTA,0.0577
20,AACCTTGT,0.229
21,CAGGGTGA,0.313
22,GACCTTGA,0.34
23,AAATACCG,0.162

row,Sequence,PBM E-score
1,GCAACCCC,0.342
2,AGAGCTAC,-0.184
3,CTCGTAAC,0.327
4,ATACCTTA,0.184
5,AGGGTTAG,0.431
6,GACAACTC,-0.0129
7,ACCCATTG,0.166
8,CACTGGTC,-0.0725
9,GATGGGCC,-0.145
10,GATAGAGC,-0.0954
11,GGTACCTA,0.398
12,CCCCTAGC,-0.167
13,CCTGCAAG,-0.043
14,CTCACATC,-0.0546
15,AACTAACG,0.166
16,CAGTATAA,0.197
17,GCCTTTTA,0.0912
18,CGGAACCC,0.326
19,AAGACTTA,-0.0811
20,CGTCACGA,-0.0348
21,GCGGTCAC,0.313
22,AGGTATAA,0.317
23,AGGGTAAC,0.405

row,Sequence,PBM E-score
1,AACTGGCG,-0.0757
2,CCGTCCTC,-0.191
3,CGGCTAGA,-0.178
4,ACCCCTTA,0.344
5,ATAGGAAC,0.0152
6,ATCCTCTA,-0.118
7,ACCCTTCT,0.272
8,ACCAAGGG,0.178
9,AAGCATAA,0.0593
10,CGTACTTC,-0.125
11,CCCTAGGA,0.0656
12,AAGGTAGA,0.106
13,AGTGCCCG,-0.203
14,ACCCCGAT,0.197
15,GGTTACAC,0.403
16,TCTAACCA,0.231
17,AGCTCTTG,-0.246
18,GGCCTTAA,0.319
19,CACCACCC,0.186
